According to PubChem BioAssay (Tox21):
Unmarked numbers belong to inactive results. Inconclusive results are not listed. Calls of active or inactive are those of the source. Calls come from the whole dose curve; as a rule, active = well fitted curve in the direction sought with a large enough effect in the repeat runs; inconclusive = weak or mixed curves; inactive = no such curve, though single readings can be large; an effect the other way counts as inactive or inconclusive.

Assays:
[1] = Human pregnane X receptor (PXR) small molecule agonists, qHTS cell viability counter screen (AID 1346977); note: nearly all actives have a fitted effect of over 50% in size; note: potency is the fitted concentration of half-maximal effect
Summary of the method: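 Tox21 qHTS format; PXR-Luc HepG2, 2,000/well, charcoal-stripped FBS 5%. Cpd exposure 24hr. Read: CellTiter-Fluor fluorescence, multiplexed with luciferase.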

[2] = Caspase-3/7 induction in HepG2 cells by small molecules, qHTS assay (AID 1346978); note: nearly all actives have a fitted effect of over 15% in size; note: potency is the fitted concentration of half-maximal effect
Summary of the method: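 Wild-type HepG2 cells, 2,000/well, settled 5 hr at 37 C and 5% CO2, then compound-treated for 17 hr; caspase-3/7 activity read by luminescent Caspase-Glo 3/7 after 30 min at room temperature.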

[3] = Caspase-3/7 induction in CHO-K1 cells by small molecules, qHTS cell viability counter screen (AID 1346979); note: nearly all actives have a fitted effect of over 35% in size; note: potency is the fitted concentration of half-maximal effect
Summary of the method: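 CellTiter-Fluor viability check, qHTS format: wild-type CHO-K1, 16hr compound treatment, 1hr reagent incubation, fluorescence read.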

[4] = Caspase-3/7 induction in CHO-K1 cells by small molecules, qHTS assay (AID 1346980); note: nearly all actives have a fitted effect of over 15% in size; note: potency is the fitted concentration of half-maximal effect
Summary of the method: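 Wild-type CHO-K1 cells exposed to compounds for 17hr at 37 C, 5% CO2. Caspase-3/7 activity then measured by Caspase-Glo 3/7 luminescence after 30min at room temperature.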

[5] = Caspase-3/7 induction in HepG2 cells by small molecules, qHTS cell viability counter screen (AID 1346981); note: nearly all actives have a fitted effect of over 30% in size; note: potency is the fitted concentration of half-maximal effect
Summary of the method: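 Cell viability is measured as a cytotoxicity counter screen alongside the Caspase-Glo 3/7 readout in identical wells. Wild-type HepG2 cells are treated with test compounds for 16 hr at 37 C before CellTiter-Fluor addition and a 1-hr incubation.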

[6] = biological target: Nuclear receptor subfamily 1 group I member 2 (Homo sapiens) (UniProt O75469); experiment: Human pregnane X receptor (PXR) small molecule agonists, qHTS assay (AID 1346982); note: nearly all actives have a fitted effect of over 35% in size; note: potency is the fitted concentration of half-maximal effect
Chain of Nuclear receptor subfamily 1 group I member 2 (Homo sapiens) (O75469 whole entry, looked up): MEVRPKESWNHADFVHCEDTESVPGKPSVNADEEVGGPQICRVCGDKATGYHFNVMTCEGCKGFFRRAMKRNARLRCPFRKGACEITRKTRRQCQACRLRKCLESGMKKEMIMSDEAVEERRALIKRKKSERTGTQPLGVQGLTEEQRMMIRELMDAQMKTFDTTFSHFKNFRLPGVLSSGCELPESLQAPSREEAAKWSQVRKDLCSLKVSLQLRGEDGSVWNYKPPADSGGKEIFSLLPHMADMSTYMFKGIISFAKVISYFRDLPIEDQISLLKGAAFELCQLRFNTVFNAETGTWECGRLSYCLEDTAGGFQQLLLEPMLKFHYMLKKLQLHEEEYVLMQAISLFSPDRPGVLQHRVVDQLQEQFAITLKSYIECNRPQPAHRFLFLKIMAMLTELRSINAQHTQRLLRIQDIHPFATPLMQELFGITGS
Summary of the method: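 Cells: HepG2 stably carrying PXR-Luc. Medium held 5% charcoal-stripped FBS. Compounds in DMSO added after 5 hr plating, incubated 24 hr, then luminescence quantified with ONE-Glo.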

[7] = biological target: Nuclear receptor subfamily 1 group I member 2 (Homo sapiens) (UniProt O75469); experiment: CYP3A4 induction through human pregnane X receptor (PXR) by small molecules, qHTS assay (AID 1346984); note: nearly all actives have a fitted effect of over 40% in size
Summary of the method: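 Quantitative HTS in DPX-2 cells, i.e. HepG2 transfected with PXR response element and CYP3A4-promoter luciferase. Compounds in DMSO incubated 24hr at 37C; then P450-Glo CYP3A4 substrate, 3uM final, 3hr; One-Glo luminescence.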

[8] = biological target: Cytochrome P450 2C9 (Homo sapiens) (UniProt P11712); experiment: Cytochrome P450 Family 2 Subfamily C Member 9 (CYP2C9) small molecule antagonists: luciferase reporter qHTS assay (AID 1671198); note: nearly all actives have a fitted effect of over 50% in size; note: potency is the fitted concentration of half-maximal effect; for activity change, negative = inhibition: series mostly up to about 120 µM
Chain of Cytochrome P450 2C9 (Homo sapiens) (P11712 whole entry, looked up): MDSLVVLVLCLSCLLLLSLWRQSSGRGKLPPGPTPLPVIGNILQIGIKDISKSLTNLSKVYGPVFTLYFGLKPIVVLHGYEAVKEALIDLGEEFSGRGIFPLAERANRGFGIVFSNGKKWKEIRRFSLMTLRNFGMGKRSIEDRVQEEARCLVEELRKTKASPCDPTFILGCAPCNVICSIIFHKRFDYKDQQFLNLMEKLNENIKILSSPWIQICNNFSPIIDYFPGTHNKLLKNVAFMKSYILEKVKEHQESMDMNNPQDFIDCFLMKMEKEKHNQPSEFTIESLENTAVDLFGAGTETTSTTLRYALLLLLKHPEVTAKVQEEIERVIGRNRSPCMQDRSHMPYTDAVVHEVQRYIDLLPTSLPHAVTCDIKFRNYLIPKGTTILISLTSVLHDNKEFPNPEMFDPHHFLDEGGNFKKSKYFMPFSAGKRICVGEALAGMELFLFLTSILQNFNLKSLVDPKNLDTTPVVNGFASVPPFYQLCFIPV
Summary of the method: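 P450-Glo proluciferin substrate with CYP2C9 enzyme; 10 min RT preincubation, then NADPH regeneration 1 h at 37C; luciferin detection reagent 20 min RT, luminescence in relative luminescence units.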

[9] = biological target: Voltage-gated inwardly rectifying potassium channel KCNH2 (Homo sapiens) (UniProt Q12809); experiment: Human Ether-a-go-go-Related Gene (hERG) channel small molecule antagonists: fluorescence cell-based qHTS assay (AID 1671200); note: nearly all actives have a fitted effect of over 50% in size; note: potency is the fitted concentration of half-maximal effect;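 for activity change, negative = inhibition: hERG-expressing U2OS cells given a thallium stimulus after FluxOR II dye loading; series mostly up to about 77 µM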
Chain of Voltage-gated inwardly rectifying potassium channel KCNH2 (Homo sapiens) (Q12809 whole entry, looked up): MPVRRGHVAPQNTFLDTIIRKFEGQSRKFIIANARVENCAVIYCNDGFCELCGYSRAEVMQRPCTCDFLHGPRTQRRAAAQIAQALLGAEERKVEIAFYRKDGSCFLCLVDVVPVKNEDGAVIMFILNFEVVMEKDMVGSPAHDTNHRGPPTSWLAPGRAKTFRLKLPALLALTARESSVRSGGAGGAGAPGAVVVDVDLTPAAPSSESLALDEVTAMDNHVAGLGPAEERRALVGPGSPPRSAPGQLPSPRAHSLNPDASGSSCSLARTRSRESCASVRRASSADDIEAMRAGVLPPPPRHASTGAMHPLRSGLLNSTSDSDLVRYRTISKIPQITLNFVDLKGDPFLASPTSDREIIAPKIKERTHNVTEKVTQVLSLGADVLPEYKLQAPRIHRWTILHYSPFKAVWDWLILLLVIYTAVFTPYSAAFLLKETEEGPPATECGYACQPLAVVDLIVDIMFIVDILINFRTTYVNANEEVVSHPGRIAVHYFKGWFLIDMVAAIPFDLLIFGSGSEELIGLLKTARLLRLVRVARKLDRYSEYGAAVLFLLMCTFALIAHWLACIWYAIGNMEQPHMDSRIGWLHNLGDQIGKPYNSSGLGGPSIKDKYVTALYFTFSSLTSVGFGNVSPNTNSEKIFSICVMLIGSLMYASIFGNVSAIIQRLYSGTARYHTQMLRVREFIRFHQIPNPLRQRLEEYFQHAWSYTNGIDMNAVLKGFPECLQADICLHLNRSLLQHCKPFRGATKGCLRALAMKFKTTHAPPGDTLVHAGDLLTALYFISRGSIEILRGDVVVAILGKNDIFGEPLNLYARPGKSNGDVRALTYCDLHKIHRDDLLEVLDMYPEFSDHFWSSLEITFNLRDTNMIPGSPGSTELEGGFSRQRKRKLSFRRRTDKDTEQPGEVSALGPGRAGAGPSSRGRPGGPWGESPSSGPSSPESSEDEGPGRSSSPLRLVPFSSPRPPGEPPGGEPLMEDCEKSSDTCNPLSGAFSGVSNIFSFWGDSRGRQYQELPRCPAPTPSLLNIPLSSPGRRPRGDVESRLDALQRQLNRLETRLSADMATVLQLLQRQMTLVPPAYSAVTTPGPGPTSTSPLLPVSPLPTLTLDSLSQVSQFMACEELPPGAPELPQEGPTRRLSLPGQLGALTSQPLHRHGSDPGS
Summary of the method: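 Kinetic two-minute fluorescence traces, sampled at 1 s, were collected following thallium stimulus of U2OS cells (1000 per well) that had been cultured overnight at 37 C and loaded with FluxOR II.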

[10] = biological target: Cytochrome P450 2D6 (Homo sapiens) (UniProt P10635); experiment: Cytochrome P450 Family 2 Subfamily D Member 6 (CYP2D6) small molecule antagonists: luciferase reporter qHTS assay (AID 1671196); note: nearly all actives have a fitted effect of over 50% in size; note: potency is the fitted concentration of half-maximal effect; for activity change, negative = inhibition: series mostly up to about 120 µM
Chain of Cytochrome P450 2D6 (Homo sapiens) (P10635 whole entry, looked up): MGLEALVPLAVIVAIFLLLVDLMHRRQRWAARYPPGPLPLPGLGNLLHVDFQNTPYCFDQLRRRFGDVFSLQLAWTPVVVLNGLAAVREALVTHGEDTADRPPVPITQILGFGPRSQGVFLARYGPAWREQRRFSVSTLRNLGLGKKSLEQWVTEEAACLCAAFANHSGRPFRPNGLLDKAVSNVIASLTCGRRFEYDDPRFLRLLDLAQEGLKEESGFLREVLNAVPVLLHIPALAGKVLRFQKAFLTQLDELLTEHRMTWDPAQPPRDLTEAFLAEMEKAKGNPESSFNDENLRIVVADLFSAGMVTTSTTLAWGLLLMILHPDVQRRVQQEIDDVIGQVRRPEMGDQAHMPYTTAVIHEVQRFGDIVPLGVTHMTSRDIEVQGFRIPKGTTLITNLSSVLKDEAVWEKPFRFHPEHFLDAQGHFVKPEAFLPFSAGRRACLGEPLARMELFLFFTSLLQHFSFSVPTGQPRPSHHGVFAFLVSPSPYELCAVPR
Summary of the method: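 Enzyme and proluciferin substrate were first combined with test chemical for 10 min at room temperature. Adding NADPH regeneration solution started a 1 h reaction, stopped with luciferin detection reagent and read by luminescence 20 min later.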

[11] = biological target: Cytochrome P450 2C19 (Homo sapiens) (UniProt P33261); experiment: Cytochrome P450 Family 2 Subfamily C Member 19 (CYP2C19) small molecule antagonists: luciferase reporter qHTS assay (AID 1671197); note: nearly all actives have a fitted effect of over 65% in size; note: potency is the fitted concentration of half-maximal effect; for activity change, negative = inhibition: series mostly up to about 120 µM
Chain of Cytochrome P450 2C19 (Homo sapiens) (P33261 whole entry, looked up): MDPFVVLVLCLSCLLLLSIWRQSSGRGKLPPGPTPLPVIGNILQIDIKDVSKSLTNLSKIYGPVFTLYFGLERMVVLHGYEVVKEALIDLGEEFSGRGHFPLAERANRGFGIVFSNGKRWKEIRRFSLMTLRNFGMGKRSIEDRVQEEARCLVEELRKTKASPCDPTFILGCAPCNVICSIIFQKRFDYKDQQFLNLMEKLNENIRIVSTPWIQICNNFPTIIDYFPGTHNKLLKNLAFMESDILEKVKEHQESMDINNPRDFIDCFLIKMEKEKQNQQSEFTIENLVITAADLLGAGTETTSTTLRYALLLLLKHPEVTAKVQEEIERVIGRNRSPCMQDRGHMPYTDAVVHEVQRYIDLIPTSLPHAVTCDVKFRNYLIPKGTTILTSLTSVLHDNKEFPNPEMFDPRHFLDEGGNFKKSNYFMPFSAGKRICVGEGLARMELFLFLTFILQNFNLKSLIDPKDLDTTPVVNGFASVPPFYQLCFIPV
Summary of the method: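 CYP2C19 P450-Glo, 1536-well qHTS. Cpd + enzyme/proluciferin substrate 10 min RT; + NADPH regen, 37C 1 h; stop with luciferin detection reagent, 20 min RT, luminescence (RLU). Pos ctrl ketoconazole.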

[12] = biological target: Cytochrome P450 1A2 (Homo sapiens) (UniProt P05177); experiment: Cytochrome P450 Family 1 Subfamily A Member 2 (CYP1A2) small molecule antagonists: luciferase reporter qHTS assay (AID 1671199); note: nearly all actives have a fitted effect of over 50% in size; note: potency is the fitted concentration of half-maximal effect; for activity change, negative = inhibition: series mostly up to about 120 µM
Chain of Cytochrome P450 1A2 (Homo sapiens) (P05177 whole entry, looked up): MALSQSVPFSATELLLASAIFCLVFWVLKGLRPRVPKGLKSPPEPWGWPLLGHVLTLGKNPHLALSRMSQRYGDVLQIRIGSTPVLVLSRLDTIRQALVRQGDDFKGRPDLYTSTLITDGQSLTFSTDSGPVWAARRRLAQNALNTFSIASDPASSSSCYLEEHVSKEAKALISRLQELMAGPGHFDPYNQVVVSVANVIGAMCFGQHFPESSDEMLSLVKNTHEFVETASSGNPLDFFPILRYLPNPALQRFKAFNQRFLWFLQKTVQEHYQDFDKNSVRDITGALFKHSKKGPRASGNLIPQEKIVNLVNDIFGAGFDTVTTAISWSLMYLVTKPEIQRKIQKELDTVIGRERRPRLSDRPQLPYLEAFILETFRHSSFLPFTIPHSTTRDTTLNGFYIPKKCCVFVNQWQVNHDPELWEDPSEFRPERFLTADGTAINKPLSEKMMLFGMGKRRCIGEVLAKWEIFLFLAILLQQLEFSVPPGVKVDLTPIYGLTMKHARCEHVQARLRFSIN
Summary of the method: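 Compounds were incubated with CYP1A2 and a luminogenic proluciferin substrate for 10 min at room temperature before the reaction was started with NADPH regeneration solution. After 1 h, detection reagent was added and light output, proportional to CYP activity, was recorded.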

[13] = biological target: Cytochrome P450 3A4 (Homo sapiens) (UniProt P08684); experiment: Cytochrome P450 Family 3 Subfamily A Member 4 (CYP3A4) small molecule antagonists: luciferase reporter qHTS assay (AID 1671201); note: nearly all actives have a fitted effect of over 50% in size; note: potency is the fitted concentration of half-maximal effect; for activity change, negative = inhibition: series mostly up to about 120 µM
Chain of Cytochrome P450 3A4 (Homo sapiens) (P08684 whole entry, looked up): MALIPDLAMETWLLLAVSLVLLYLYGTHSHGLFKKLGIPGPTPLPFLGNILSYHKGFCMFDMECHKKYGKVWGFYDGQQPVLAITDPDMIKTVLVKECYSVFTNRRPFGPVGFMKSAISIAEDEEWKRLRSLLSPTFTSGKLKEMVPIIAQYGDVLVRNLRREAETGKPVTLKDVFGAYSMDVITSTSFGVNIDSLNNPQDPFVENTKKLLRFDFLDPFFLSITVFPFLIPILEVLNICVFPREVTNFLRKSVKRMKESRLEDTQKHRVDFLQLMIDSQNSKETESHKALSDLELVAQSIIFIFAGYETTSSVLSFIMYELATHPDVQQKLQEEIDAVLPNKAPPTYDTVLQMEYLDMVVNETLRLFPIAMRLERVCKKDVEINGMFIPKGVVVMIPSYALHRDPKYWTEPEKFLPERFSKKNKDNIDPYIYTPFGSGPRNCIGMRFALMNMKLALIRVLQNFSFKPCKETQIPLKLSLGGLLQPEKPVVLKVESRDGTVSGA
Summary of the method: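 Proluciferin-to-luciferin conversion by CYP3A4, NADPH-regenerated, 1 h RT; luminescence read as RLU. Ketoconazole as control.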

[14] = biological target: Nuclear receptor subfamily 1 group I member 2 (Homo sapiens) (UniProt O75469); experiment: Human pregnane X receptor (PXR) activation by small molecules, qHTS assay (AID 1346985); note: nearly all actives have a fitted effect of over 40% in size
Summary of the method: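 DPX-2 cells (HepG2 co-transfected with a PXR response element and a CYP3A4-promoter luciferase construct) were seeded at 2,000 per well, rested 5 hr at 37C, then exposed to DMSO-dissolved compounds for 24 hr. Activation was read as luciferase luminescence.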
% is set by controls: 0 for no effect and ±100 for the full control effect.

Compound: COc1cccc2c1C(=O)c1c(O)c3c(c(O)c1C2=O)C[C@@](O)(C(=O)CO)C[C@@H]3O[C@H]1C[C@H](N)[C@H](O[C@@H]2CCCCO2)[C@H](C)O1
- Potency [1]: 1.68 µM (active)
- Potency [2]: 2.37 µM (active)
- Potency [3]: 6.68 µM (active)
- Potency [4]: inactive
- Potency [5]: 8.41 µM (active)
- Potency [6]: inactive
- Potency [7]: inactive
- Potency [8]: 15.5 µM (active)
- Potency [9]: inactive

Compound: CN(C)C(=O)C1(N2CCCCC2)CCN(CC[C@@]2(c3ccc(Cl)c(Cl)c3)CN(C(=O)c3ccccc3)CCO2)CC1
- Potency [1]: 25.5 µM (active)
- Potency [2]: 45.4 µM (active)
- Potency [3]: 28.6 µM (active)
- Potency [4]: 57.1 µM (active)
- Potency [5]: 50.9 µM (active)
- Potency [6]: 20.3 µM (active)
- Potency [10]: 6.63 µM (active)
- Potency [11]: 1.67 µM (active)
- Potency [8]: 37.3 µM (active)
- Potency [12]: inactive
- Potency [13]: 0.744 µM (active)

Compound: Oc1cc2ccccc2c2ccccc12
- Potency [1]: 13.7 µM (active)
- Potency [2]: inactive
- Potency [3]: 15.4 µM (active)
- Potency [4]: inactive
- Potency [5]: 13.7 µM (active)
- Potency [6]: inactive
- Potency [10]: 2.24 µM (active)
- Potency [11]: 1.12 µM (active)
- Potency [8]: 5.03 µM (active)
- Potency [9]: inactive
- Potency [13]: 6.33 µM (active)

Compound: C[n+]1cc2c3c(ccc2c2ccc4cc5c(cc4c21)OCO5)OCO3
- Potency [1]: 2.91 µM (active)
- Potency [2]: 3.66 µM (active)
- Potency [3]: 1.03 µM (active)
- Potency [4]: 1.3 µM (active)
- Potency [5]: 5.17 µM (active)
- activation [6]: -46.6% [at 19 µM]
- Potency [10]: 6.74 µM (active)
- Potency [11]: 1.07 µM (active)
- Potency [12]: 12 µM (active)
- activity change, negative = inhibition [9]: -0.0312% [at 15.8 µM]

Compound: Cc1cc(C2CCCCC2)n(O)c(=O)c1
- Potency [1]: 26.6 µM (active)
- Potency [2]: inactive
- Potency [3]: 23.7 µM (active)
- Potency [4]: inactive
- Potency [5]: inactive
- Potency [6]: inactive
- Potency [7]: inactive
- Potency [14]: inactive
- Potency [10]: inactive
- Potency [11]: inactive
- Potency [9]: inactive
- Potency [13]: inactive

Compound: CCCCCCCCCCCCCC[P+](CCCC)(CCCC)CCCC (tested in a mixture with another compound)
- Potency [1]: 12.3 µM (active)
- Potency [2]: 27.5 µM (active)
- Potency [3]: 7.74 µM (active)
- Potency [4]: inactive
- Potency [5]: 24.5 µM (active)
- Potency [6]: 7.74 µM (active)
- Potency [10]: 0.113 µM (active)
- Potency [11]: 17.9 µM (active)
- Potency [8]: 11.3 µM (active)
- Potency [9]: 0.124 µM (active)
- Potency [13]: inactive

Compound: Cc1cc(O)c(C(C)(C)C)cc1Sc1cc(C(C)(C)C)c(O)cc1C
- Potency [1]: 13.7 µM (active)
- Potency [2]: 30.6 µM (active)
- Potency [3]: 2.73 µM (active)
- Potency [4]: inactive
- Potency [5]: 54.4 µM (active)
- Potency [6]: 10.8 µM (active)
- Potency [10]: 25.1 µM (active)
- Potency [11]: 0.398 µM (active)
- Potency [8]: 2.51 µM (active)
- Potency [12]: 39.8 µM (active)
- Potency [13]: 5.63 µM (active)

Compound: CCCCCCCC/C=C\CCCCCCCCOCCO
- Potency [1]: 15.9 µM (active)
- Potency [2]: inactive
- Potency [3]: 35.5 µM (active)
- Potency [4]: inactive
- Potency [5]: 35.5 µM (active)
- Potency [6]: 3.98 µM (active)
- Potency [10]: inactive
- Potency [11]: 46.3 µM (active)
- Potency [8]: 29.2 µM (active)
- Potency [13]: 11.6 µM (active)

Compound: ON=C1CCCC1
- Potency [1]: inactive
- Potency [2]: inactive
- Potency [3]: inactive
- Potency [4]: inactive
- Potency [5]: inactive
- Potency [6]: inactive
- Potency [11]: 32.8 µM (active)
- Potency [8]: 41.3 µM (active)
- Potency [12]: 36.8 µM (active)
- Potency [9]: inactive

Compound: C[C@]12CCC(=O)C=C1CC[C@@H]1[C@@H]2[C@@H](O)C[C@@]2(C)[C@H]1CC[C@]2(O)C(=O)COC(=O)CCC(=O)O
- Potency [1]: inactive
- Potency [2]: inactive
- Potency [3]: inactive
- Potency [4]: inactive
- Potency [5]: inactive
- Potency [6]: inactive
- Potency [10]: inactive
- Potency [11]: inactive
- Potency [8]: inactive
- Potency [12]: inactive
- Potency [13]: inactive

Compound: COc1cc(-c2ccc(N=C=O)c(OC)c2)ccc1N=C=O
- Potency [1]: inactive
- Potency [2]: inactive
- Potency [3]: inactive
- Potency [4]: inactive
- Potency [5]: inactive
- Potency [6]: inactive
- Potency [10]: inactive
- Potency [8]: inactive
- Potency [12]: inactive
- Potency [9]: inactive

Compound: Clc1ccc2n[nH]nc2c1
- Potency [1]: inactive
- Potency [2]: inactive
- Potency [3]: inactive
- Potency [4]: inactive
- Potency [5]: inactive
- Potency [6]: inactive
- Potency [10]: inactive
- Potency [11]: inactive
- Potency [8]: inactive
- Potency [9]: inactive
- Potency [13]: inactive

Compound: CCN1/C(=C/C=C/c2sc3ccccc3[n+]2CC)Sc2ccccc21
- Potency [1]: 5.17 µM (active)
- caspase activation [2]: -8.48% [at 19 µM]
- Potency [3]: 1.46 µM (active)
- caspase-3/7 activation [4]: 0.607% [at 19 µM]
- Potency [5]: 10.3 µM (active)
- activation [6]: 29.7% [at 19 µM]
- Potency [7]: inactive
- Potency [14]: inactive
- Potency [10]: 12 µM (active)
- Potency [11]: 19 µM (active)
- activity change, negative = inhibition [9]: -25.3% [at 15.8 µM]
- Potency [13]: 6.01 µM (active)

Compound: O=[N+]([O-])c1cc(Cl)c(Cl)c(Cl)c1Cl
- Potency [1]: inactive
- Potency [2]: inactive
- Potency [3]: 60.9 µM (active)
- Potency [4]: inactive
- Potency [5]: inactive
- Potency [6]: 60.9 µM (active)
- Potency [10]: inactive
- Potency [11]: 39.8 µM (active)
- Potency [12]: 2.24 µM (active)
- Potency [9]: inactive
- Potency [13]: inactive

Compound: C=CC(=O)OCC(CO)(COCC(COC(=O)C=C)(COC(=O)C=C)COC(=O)C=C)COC(=O)C=C
- Potency [1]: 3.03 µM (active)
- Potency [2]: 6.04 µM (active)
- Potency [3]: 0.76 µM (active)
- Potency [4]: 0.48 µM (active)
- Potency [5]: 3.81 µM (active)
- Potency [6]: 1.91 µM (active)
- Potency [10]: 15.7 µM (active)
- Potency [11]: 7.87 µM (active)
- Potency [8]: 7.02 µM (active)
- Potency [13]: 0.395 µM (active)
